About 800 (0.36%) of roughly 220,000 compounds were called active. For the sample, actives were picked, then their nearest neighbours and some compounds at random. A number with no mark means an inactive call.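 How the source made its calls: active means inhibition above about 50% (limit read from the data); inactive means the rest.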

In the assay the test system is calpain II (m-calpain), Sus scrofa. The experiment in a line: inhibitors of pig calpain II, primary screen, biochemical, fluorogenic peptide substrate, 1536-well (AID 1236). The conditions noted are these: purified calpain II, 30 min, at 16 µM, active compounds read high.
Consider `Cc1cccc(NC(=S)N(CCN(C)C)C(C)c2ccco2)c1` (configuration not stated), for which the inhibition (as a rule, the relative decrease from the control value, in per cent) is -1.81%. On to `Clc1ccc(-c2nnc(SCc3nc4ccccc4s3)o2)cc1`, for which the inhibition is 8.94%. Consider `O=C(Oc1cccnc1)c1cc2ccccc2oc1=O`, for which the inhibition was -6.4%.

For the molecule `O=C(Nc1ccccc1C(F)(F)F)N1CCCC1c1cccnc1` (configuration not stated), the inhibition was 3.9%. `CC(C)(C)NC(=O)C(=O)NN=C1CCCCCCC1`: the inhibition was -5.09%. As for `CC(=NCc1ccco1)c1c(C(F)(F)F)[nH]n(-c2nc3ccccc3s2)c1=O`, the inhibition is -91.3%. As for `O=C(COC(=O)CCCSc1nc2ccccc2[nH]1)Nc1ccc(Oc2ccccc2)cc1`, the inhibition was 51.3% (active). On to `O=C1C=CC(=O)N1c1ccc(N2CCCCC2)cc1`, for which the inhibition is 2.8%. The value for `CC(=O)c1c(N)n(C)c(=O)n(C)c1=O` was -24.4%; that for `O=C(OCC#CCSc1nnc(-c2ccncc2)o1)c1sc2ccccc2c1Cl` was 20.6%; that for `CC(C)c1nccn1S(=O)(=O)c1cc([N+](=O)[O-])ccc1Cl` was 12%. Consider `CCCc1cc(-c2n[nH]c(=S)n2Cc2ccccc2)cs1`, for which the inhibition was 67.9% (active).

For the molecule `CCN(CCCNC(=O)CCn1c(=O)[nH]c2ccsc2c1=O)c1ccccc1`, the inhibition is 64.7% (active). The value for `O=c1cc(-c2ccccc2)nc(N2CCCCC2)[nH]1` was -13.8%. With `COc1ccc(C(=O)Nc2cccnc2)cc1C(=O)Nc1cccnc1` the figure was 17.3%; with `Cc1nc(-c2ccccc2)sc1C(=O)/C=C/c1ccccc1`, -0.94%; with `N=c1oc2ccccc2cc1C(=O)N/N=C/c1ccccc1`, 14.5%. With `O=C(Nc1cccnc1)c1cc2cc(Br)ccc2oc1=O` the figure was 52.9% (active).

`Cc1ccc(N2CCN(/N=C/c3cccs3)CC2)cc1`: the inhibition was -29.6%. For `CCOC(=O)c1ccc2c(c1)nc(C)n2CC`, the inhibition was 14.2%. For the molecule `Cc1cc(C(=O)OCC(=O)c2c(N)n(C)c(=O)n(C)c2=O)c(C)o1`, the inhibition is 32.4%. Turning to `Cc1ccccc1C(=O)OC1OC(=O)C(Cl)=C1Nc1ccccc1` (configuration not stated), the inhibition was -2.86%.

On to `O=C(Nc1ccc2c(c1)CCC2)c1cccc(S(=O)(=O)N2CCN(c3ccc(F)cc3)CC2)c1`, for which the inhibition was -32.9%. The value for `COc1ccc(CN2CCCCC2C)cc1OC` (configuration not stated) was -66%; that for `COc1ccc(C(=O)Nc2ccc(S(=O)(=O)Nc3onc(C)c3C)cc2)cc1OC` was 29.6%. For the molecule `CC(C)(C)c1cc(C(=O)NN)n(Cc2ccc(Cl)cc2Cl)n1`, the inhibition was 17.2%. As for `O=C(COc1ccc(S(=O)(=O)N2CCCCC2)cc1)NCc1ccccn1`, the inhibition is -4.04%. In the case of `CS(=O)(=O)c1ccc2nc(NC(=O)c3ccc(Cl)nc3)sc2c1`, the inhibition was 8.84%. With `COc1ccc(Cl)cc1NC(=O)CN(C)Cc1ccc(OC)c(OC)c1` the figure was 30.5%; with `Cc1cccc2cc3c(N)c(C(=O)N4CCCc5ccccc54)sc3nc12`, -64.7%; with `O=C(COC(=O)c1cnccn1)Nc1cccc2ccccc12`, -43.3%. Turning to `CCCc1cc(-c2n[nH]c(=S)n2CC)c2ccccc2n1`, the inhibition is -40.7%. Consider `Nc1ccc(Cl)c(S(=O)(=O)Nc2ccccc2Cl)c1`, for which the inhibition is -15%. As to `CC(C)N(Cc1ccccc1)C(=S)Nc1ccc(OC(F)F)cc1`, the inhibition is 18.2%. `CCOC(=O)Nc1ccc(S(=O)(=O)N(C)C(C)C)cc1`: the inhibition was -5.03%. As for `CC(=O)c1ccc(NC(=O)C2CC(=O)Nc3nc4ccccc4n32)cc1` (configuration not stated), the inhibition was -19.9%. Turning to `S=c1[nH]nc(-c2cccs2)n1/N=C/c1cn(-c2ccccc2)nc1-c1ccc(Cl)cc1`, the inhibition was -33.4%. Take `CC1CC1C(=O)OCC(=O)c1c(N)n(C)c(=O)n(C)c1=O` (configuration not stated): the inhibition was 3.06%. The value for `CCC(C(=O)OCC(=O)Nc1ccc(C(=O)Nc2ccc(OC)cc2)cc1)c1ccccc1` (configuration not stated) was 38%; that for `COc1ccc(C(=O)Nc2cc(C)ccc2NC(=O)COc2ccccc2)cc1` was 51.4% (active). The value for `CCc1nnc(NC(=O)CCCSc2nc3ccccc3[nH]2)s1` was 2.67%. As for `O=C(Nc1nnc(C2CC2)s1)c1ccccn1`, the inhibition is -3.35%. Consider `CN(C)CCCSc1ccccc1NC(=O)/C=C/c1ccccc1`, for which the inhibition was -17.5%. `CCn1c(SCC(=O)Nc2ccc(S(=O)(=O)Nc3onc(C)c3C)cc2)nnc1-c1ccccc1`: the inhibition is -78.3%. Take `C#CCSc1nnc(-c2sc3ccccc3c2Cl)o1`: the inhibition was 50.5% (active).

`O=C(Cn1nnc(-c2ccccc2)n1)NCc1ccccc1`: the inhibition is 8.33%.

As to `O=c1cc(N2CCN(Cc3ccccc3)CC2)c(-c2ccccc2)n[nH]1`, the inhibition is -13.6%. Consider `COc1ccc(/C=C(\NC(=O)c2ccc(OCC(C)C)cc2)C(=O)OCc2ccco2)cc1`, for which the inhibition was 14.9%. Take `CCOc1ccc(C(=O)Nc2nccs2)cc1[N+](=O)[O-]`: the inhibition is 0.78%. Take `COc1cc(N/C=C2\CC(=O)NC(C)=C2C#N)cc(OC)c1OC`: the inhibition is -145%.

Take `O=[N+]([O-])c1ccc(N2CCN(S(=O)(=O)c3ccc4ccccc4c3)CC2)cc1NCc1ccco1`: the inhibition is -59%. As to `Cc1ccc2[nH]cc(CCNC(=O)c3ccc([N+](=O)[O-])cc3)c2c1`, the inhibition was 9.36%.

As to `O=C(N/N=C\c1cccc(Br)c1)c1ccccc1-n1cccc1`, the inhibition is 68% (active). As for `NS(=O)(=O)c1ccc(CNC(=O)c2cnccn2)cc1`, the inhibition was -9.46%. As for `NCCCCCC(=O)N/N=C/c1ccc2nccnc2c1`, the inhibition is -3.28%.

`C=CCN(c1ccccc1C(=O)NCC(=O)OCC)S(=O)(=O)c1ccc(C)cc1`: the inhibition is -6.73%. The value for `O=C(c1cccc(F)c1)N1CCN(c2ccc([N+](=O)[O-])c(N3CCCCC3)c2)CC1` was 5.06%.

For the molecule `Cc1nn(Cc2ccc(F)cc2)c(C)c1NC(=O)c1cccnc1Cl`, the inhibition is 7.19%.

In the case of `Cc1cc(NC(=O)/C=C/C(=O)N(CC(=O)NC2CCCC2)c2ccc(F)cc2)no1`, the inhibition is 1.62%. As for `FC(F)(F)c1nnc2ccc(N3CCN(c4ccccc4)CC3)nn12`, the inhibition was 8.02%. For `O=C(Oc1cccc(NC2=NS(=O)(=O)c3ccccc32)c1)c1ccncc1`, the inhibition was -20.9%. With `COC(=O)CCCC1=CC2=CC(=O)C(C)(OC(=O)c3cccs3)C(=O)C2=CN1c1cccc(C#N)c1` (configuration not stated) the figure was -53.3%. With `Cc1[nH]c2ccccc2c1/C=N\NC(=O)Cn1nnc(-c2ccccc2)n1` the figure was 54.8% (active). `Cc1sc2nc(COC(=O)C(NC(=O)c3ccc(Cl)cc3Cl)C(C)C)[nH]c(=O)c2c1C` (configuration not stated): the inhibition is -7.99%. Consider `CC(C)NC(=S)NN=C1CCCCCCCCCCC1`, for which the inhibition was 54.9% (active). The value for `O=C(CN1C2=NCCN2c2ccccc21)c1cccs1` was -7.58%; that for `CCCCCn1c(=O)c(C(=O)OCC)c(Cl)c2ccccc21` was -1.97%; that for `CCC(C(=O)OCC(=O)Nc1c(Cl)cc(Cl)cc1Cl)c1ccccc1` (configuration not stated) was 11.9%.

Turning to `O=C(c1ccc(Cl)c([N+](=O)[O-])c1)N1CCN(c2ccccc2)CC1`, the inhibition was 14%. `O=C(Cn1nnc(-c2ccccc2)n1)N/N=C/c1ccc(-c2ccc(Cl)cc2)o1`: the inhibition was -60.4%. In the case of `O=C(Nc1ccc2c(c1)CCC2)c1cccc(S(=O)(=O)Nc2ccccc2Cl)c1`, the inhibition was 55.1% (active). As to `CC(=O)c1ccc(NC(=S)N(Cc2ccccc2)C(C)C2CC2)cc1` (configuration not stated), the inhibition is 69.5% (active). As for `CC1(C)OC(=O)C(=CSc2ccc(C(C)(C)C)cc2)C(=O)O1`, the inhibition is -10.7%. In the case of `CCOC(=O)CN/C=C(\C#N)c1ccc(F)cc1`, the inhibition was -15.5%.

In the case of `CC(C)Oc1ccc(Cc2n[nH]c(=S)n2Cc2ccccc2)cc1Cl`, the inhibition was 15.2%.

For the molecule `CC1=NNC(=O)C1CCC(=O)N/N=C(\C)c1ccc(Cl)cc1` (configuration not stated), the inhibition is -20.4%. As for `O=C(OCc1ccc(Br)cc1)c1cccc(-c2nnc(-c3ccccc3)o2)c1`, the inhibition is -6.16%.

The values above are taken from PubChem BioAssay AID1236 (Emory University Molecular Libraries Screening Center, 2008).
